# Measurements: ChEMBL document CHEMBL1961873, “Compounds: GSK PKIS; Assays: Nanosyn kinase panel” (2012)
# How the values were obtained:
# [1] = target: T1, Serine/threonine-protein kinase D2 (Homo sapiens) (UniProt Q9BZL6); details: at 1 µM;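 also: mean value of PRKD2 inhibition, from the GSK PKIS screening panel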
# T1 sequence (whole entry): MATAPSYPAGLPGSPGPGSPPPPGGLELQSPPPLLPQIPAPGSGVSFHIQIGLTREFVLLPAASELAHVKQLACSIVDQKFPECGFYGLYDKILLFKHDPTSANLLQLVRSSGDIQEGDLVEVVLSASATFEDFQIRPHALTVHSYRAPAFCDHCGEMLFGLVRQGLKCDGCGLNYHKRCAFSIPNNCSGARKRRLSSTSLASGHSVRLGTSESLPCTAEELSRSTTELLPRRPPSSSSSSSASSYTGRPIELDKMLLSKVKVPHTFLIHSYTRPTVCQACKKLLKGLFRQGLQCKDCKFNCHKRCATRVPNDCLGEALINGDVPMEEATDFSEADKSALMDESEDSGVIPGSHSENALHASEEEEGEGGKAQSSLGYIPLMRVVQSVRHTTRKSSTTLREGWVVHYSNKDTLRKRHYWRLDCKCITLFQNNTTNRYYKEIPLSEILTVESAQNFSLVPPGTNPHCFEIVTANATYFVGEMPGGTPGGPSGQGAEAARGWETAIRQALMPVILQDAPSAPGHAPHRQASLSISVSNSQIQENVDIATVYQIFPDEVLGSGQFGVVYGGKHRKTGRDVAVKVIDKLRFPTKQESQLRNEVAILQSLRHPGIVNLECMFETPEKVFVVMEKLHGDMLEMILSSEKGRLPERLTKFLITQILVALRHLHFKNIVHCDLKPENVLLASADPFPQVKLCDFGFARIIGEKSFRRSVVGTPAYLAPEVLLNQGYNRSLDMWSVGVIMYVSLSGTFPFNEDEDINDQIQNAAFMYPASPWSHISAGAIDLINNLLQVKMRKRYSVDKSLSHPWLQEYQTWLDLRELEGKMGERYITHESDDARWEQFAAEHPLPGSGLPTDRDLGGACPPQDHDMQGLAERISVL
# [2] = target: T2, Serine/threonine-protein kinase D3 (Homo sapiens) (UniProt O94806); details: at 0.1 µM
# T2 sequence (whole entry): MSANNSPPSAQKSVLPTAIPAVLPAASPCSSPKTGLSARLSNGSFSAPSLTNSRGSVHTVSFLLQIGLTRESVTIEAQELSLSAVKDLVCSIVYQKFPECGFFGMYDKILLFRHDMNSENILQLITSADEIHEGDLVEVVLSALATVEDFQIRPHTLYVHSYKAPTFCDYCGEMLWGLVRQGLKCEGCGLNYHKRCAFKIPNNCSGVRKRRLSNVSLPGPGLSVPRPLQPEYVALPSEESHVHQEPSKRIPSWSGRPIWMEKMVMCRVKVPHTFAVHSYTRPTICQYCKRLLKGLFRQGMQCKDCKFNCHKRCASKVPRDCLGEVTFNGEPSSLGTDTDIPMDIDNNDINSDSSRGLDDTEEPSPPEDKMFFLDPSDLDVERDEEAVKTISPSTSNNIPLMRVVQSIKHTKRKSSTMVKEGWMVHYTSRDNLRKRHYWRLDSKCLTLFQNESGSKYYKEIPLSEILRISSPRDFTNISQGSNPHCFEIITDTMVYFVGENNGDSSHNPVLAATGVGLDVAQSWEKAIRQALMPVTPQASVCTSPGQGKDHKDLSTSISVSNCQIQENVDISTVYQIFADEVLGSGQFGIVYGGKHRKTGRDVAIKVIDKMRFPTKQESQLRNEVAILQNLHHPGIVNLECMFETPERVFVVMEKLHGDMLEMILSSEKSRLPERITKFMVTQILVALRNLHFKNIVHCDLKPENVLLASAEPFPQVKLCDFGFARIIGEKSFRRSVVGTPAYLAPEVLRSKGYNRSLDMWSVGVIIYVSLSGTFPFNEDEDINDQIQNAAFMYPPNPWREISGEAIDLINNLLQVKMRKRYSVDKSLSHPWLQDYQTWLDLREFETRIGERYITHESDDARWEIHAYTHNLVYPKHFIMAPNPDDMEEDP
# [3] = target: T2, Serine/threonine-protein kinase D3 (Homo sapiens); details: at 1 µM
# [4] = target: T3, cGMP-dependent protein kinase 1 (Homo sapiens) (UniProt Q13976); details: at 0.1 µM
# T3 sequence (whole entry): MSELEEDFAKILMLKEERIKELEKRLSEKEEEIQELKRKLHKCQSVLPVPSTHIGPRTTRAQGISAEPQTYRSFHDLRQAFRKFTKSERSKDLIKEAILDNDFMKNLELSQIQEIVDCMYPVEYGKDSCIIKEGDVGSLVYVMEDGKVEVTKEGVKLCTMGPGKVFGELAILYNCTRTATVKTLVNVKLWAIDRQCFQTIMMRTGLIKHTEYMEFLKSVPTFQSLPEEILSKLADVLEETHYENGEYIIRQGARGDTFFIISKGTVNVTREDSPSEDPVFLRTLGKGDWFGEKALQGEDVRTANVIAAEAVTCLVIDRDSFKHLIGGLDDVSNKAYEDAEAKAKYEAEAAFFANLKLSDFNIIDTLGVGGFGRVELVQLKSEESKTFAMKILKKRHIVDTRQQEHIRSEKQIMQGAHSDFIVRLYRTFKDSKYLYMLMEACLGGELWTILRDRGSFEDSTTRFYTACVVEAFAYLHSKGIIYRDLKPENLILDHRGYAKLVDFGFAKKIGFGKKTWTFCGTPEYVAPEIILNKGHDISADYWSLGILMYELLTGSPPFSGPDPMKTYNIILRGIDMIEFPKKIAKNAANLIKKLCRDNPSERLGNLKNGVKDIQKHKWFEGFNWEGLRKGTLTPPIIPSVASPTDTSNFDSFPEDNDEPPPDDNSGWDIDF
# [5] = target: T3, cGMP-dependent protein kinase 1 (Homo sapiens); details: at 1 µM
# [6] = target: T4, cGMP-dependent protein kinase 2 (Homo sapiens) (UniProt Q13237); details: at 0.1 µM
# T4 sequence (whole entry): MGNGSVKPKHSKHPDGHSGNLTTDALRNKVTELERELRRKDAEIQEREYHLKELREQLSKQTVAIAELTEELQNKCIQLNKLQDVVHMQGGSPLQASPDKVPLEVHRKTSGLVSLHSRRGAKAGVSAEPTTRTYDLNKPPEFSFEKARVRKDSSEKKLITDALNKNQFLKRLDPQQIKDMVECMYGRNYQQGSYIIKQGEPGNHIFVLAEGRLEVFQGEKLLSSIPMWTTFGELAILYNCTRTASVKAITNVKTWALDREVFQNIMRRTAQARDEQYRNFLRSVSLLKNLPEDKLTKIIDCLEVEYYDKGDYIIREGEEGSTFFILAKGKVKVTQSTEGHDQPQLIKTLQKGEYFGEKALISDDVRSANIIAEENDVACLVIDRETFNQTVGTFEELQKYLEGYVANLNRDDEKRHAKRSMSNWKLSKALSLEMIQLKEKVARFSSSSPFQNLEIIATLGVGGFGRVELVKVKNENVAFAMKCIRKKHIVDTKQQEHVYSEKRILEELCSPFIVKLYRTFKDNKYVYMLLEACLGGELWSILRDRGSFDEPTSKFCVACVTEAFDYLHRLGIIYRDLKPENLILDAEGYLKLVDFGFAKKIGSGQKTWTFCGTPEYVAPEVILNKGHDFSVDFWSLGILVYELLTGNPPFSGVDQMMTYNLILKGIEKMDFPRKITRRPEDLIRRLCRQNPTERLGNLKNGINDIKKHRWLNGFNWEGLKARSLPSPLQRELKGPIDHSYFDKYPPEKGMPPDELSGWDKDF
# [7] = target: T4, cGMP-dependent protein kinase 2 (Homo sapiens); details: at 1 µM
# [8] = target: T5, cAMP-dependent protein kinase catalytic subunit PRKX (Homo sapiens) (UniProt P51817); details: at 0.1 µM
# T5 sequence (whole entry): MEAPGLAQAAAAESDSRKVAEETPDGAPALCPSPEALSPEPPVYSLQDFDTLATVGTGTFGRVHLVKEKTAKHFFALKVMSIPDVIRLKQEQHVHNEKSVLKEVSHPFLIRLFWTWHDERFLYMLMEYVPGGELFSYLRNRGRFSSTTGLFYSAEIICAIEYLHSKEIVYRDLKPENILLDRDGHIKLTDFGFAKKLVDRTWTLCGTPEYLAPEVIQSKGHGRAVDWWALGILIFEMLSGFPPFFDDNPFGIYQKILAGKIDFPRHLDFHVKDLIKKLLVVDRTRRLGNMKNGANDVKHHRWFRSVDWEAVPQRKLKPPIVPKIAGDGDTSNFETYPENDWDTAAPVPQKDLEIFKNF
# [9] = target: T5, cAMP-dependent protein kinase catalytic subunit PRKX (Homo sapiens); details: at 1 µM
# [10] = target: Rho-associated protein kinase 1 (Homo sapiens) (UniProt Q13464); details: at 0.1 µM
# [11] = target: Rho-associated protein kinase 1 (Homo sapiens) (UniProt Q13464); details: at 1 µM
# [12] = target: Rho-associated protein kinase 2 (Homo sapiens) (UniProt O75116); details: at 0.1 µM
# [13] = target: Rho-associated protein kinase 2 (Homo sapiens) (UniProt O75116); details: at 1 µM
# [14] = target: Ribosomal protein S6 kinase alpha-1 (Homo sapiens) (UniProt Q15418); details: at 0.1 µM
# [15] = target: Ribosomal protein S6 kinase alpha-1 (Homo sapiens) (UniProt Q15418); details: at 1 µM
# [16] = target: Ribosomal protein S6 kinase alpha-3 (Homo sapiens) (UniProt P51812); details: at 0.1 µM
# [17] = target: Ribosomal protein S6 kinase alpha-3 (Homo sapiens) (UniProt P51812); details: at 1 µM
# [18] = target: Ribosomal protein S6 kinase alpha-2 (Homo sapiens) (UniProt Q15349); details: at 0.1 µM
# [19] = target: Ribosomal protein S6 kinase alpha-2 (Homo sapiens) (UniProt Q15349); details: at 1 µM
# [20] = target: Ribosomal protein S6 kinase alpha-6 (Homo sapiens) (UniProt Q9UK32); details: at 0.1 µM;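 also: reported value is the mean inhibition of RSK4, from the GSK PKIS kinase inhibitor screen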
# Ribosomal protein S6 kinase alpha-6 (Homo sapiens), sequence (Q9UK32 whole entry): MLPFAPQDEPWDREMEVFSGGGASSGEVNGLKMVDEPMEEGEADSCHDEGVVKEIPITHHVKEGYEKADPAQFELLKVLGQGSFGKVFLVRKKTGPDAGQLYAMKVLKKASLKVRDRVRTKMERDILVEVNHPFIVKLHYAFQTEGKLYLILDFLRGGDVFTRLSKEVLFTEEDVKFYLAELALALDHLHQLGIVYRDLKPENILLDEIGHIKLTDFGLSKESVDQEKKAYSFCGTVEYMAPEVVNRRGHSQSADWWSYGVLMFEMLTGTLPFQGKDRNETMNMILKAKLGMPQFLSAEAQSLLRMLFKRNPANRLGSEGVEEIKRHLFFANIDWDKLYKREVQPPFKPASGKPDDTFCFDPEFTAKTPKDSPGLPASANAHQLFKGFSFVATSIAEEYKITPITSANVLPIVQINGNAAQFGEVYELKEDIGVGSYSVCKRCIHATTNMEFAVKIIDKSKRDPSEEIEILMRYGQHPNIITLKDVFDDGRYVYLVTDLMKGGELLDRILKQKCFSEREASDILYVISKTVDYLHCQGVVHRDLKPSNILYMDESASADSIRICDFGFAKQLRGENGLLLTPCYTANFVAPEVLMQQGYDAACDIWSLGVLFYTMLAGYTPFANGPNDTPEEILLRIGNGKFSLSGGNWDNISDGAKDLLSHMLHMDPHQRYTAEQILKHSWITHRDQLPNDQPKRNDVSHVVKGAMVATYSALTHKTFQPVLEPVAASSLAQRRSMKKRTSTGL
# Ribosomal protein S6 kinase alpha-2 (Homo sapiens), sequence (Q15349 whole entry): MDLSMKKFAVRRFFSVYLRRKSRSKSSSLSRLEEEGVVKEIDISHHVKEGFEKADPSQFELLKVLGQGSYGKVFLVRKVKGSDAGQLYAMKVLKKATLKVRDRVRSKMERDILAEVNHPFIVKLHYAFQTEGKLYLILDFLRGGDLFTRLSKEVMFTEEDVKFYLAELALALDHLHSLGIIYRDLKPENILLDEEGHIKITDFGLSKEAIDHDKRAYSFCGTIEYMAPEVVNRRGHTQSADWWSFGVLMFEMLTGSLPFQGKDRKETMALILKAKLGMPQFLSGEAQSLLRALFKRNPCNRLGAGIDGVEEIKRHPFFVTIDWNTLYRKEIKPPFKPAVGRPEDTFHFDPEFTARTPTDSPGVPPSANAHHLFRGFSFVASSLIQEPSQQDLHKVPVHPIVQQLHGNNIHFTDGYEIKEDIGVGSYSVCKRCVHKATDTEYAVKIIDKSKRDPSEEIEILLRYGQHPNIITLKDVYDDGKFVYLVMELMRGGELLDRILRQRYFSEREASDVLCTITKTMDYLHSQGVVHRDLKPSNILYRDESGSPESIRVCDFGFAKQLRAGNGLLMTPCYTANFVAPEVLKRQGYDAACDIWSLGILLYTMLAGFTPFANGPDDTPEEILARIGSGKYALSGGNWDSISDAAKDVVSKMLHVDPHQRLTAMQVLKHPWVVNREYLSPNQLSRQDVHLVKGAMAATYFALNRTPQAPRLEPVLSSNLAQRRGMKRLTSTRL
# Ribosomal protein S6 kinase alpha-3 (Homo sapiens), sequence (P51812 whole entry): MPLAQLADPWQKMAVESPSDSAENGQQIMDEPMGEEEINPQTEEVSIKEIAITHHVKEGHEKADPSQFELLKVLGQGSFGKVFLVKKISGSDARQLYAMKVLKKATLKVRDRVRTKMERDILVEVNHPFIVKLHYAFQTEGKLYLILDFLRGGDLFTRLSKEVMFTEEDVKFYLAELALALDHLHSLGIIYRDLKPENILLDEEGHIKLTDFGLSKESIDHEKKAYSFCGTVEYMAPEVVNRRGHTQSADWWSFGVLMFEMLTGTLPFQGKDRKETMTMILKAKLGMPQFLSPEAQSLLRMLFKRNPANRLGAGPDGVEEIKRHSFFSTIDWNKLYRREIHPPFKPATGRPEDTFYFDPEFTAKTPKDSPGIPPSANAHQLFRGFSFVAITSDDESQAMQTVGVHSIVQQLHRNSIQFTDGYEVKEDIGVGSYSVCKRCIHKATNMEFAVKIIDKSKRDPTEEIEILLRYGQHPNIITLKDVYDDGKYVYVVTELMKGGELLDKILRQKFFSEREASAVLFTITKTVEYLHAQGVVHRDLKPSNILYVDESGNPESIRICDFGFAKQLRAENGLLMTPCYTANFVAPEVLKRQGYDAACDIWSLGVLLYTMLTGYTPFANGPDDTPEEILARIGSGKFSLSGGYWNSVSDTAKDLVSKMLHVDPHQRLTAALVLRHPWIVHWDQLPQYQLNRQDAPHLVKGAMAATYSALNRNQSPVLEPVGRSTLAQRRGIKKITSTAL
# Ribosomal protein S6 kinase alpha-1 (Homo sapiens), sequence (Q15418 whole entry): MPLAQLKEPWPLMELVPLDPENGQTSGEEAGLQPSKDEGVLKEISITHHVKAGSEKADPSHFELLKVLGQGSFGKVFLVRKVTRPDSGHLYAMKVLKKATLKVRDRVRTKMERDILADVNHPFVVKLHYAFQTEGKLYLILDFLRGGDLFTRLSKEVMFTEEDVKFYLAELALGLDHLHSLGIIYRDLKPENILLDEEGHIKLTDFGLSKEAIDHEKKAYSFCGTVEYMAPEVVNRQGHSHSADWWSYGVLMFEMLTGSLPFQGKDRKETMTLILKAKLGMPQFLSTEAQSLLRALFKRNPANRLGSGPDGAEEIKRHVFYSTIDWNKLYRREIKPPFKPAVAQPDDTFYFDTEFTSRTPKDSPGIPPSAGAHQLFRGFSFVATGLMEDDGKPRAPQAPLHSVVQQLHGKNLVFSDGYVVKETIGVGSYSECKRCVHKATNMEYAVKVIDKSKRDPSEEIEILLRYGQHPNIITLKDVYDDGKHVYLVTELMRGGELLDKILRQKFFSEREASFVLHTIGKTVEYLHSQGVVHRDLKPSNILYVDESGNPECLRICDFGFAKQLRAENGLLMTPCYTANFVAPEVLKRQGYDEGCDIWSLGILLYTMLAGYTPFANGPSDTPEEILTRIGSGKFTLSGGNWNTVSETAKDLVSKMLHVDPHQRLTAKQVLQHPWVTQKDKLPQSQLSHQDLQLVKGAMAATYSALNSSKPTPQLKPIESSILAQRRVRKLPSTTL
# Rho-associated protein kinase 1 (Homo sapiens), sequence (Q13464 2-1354 limits assumed): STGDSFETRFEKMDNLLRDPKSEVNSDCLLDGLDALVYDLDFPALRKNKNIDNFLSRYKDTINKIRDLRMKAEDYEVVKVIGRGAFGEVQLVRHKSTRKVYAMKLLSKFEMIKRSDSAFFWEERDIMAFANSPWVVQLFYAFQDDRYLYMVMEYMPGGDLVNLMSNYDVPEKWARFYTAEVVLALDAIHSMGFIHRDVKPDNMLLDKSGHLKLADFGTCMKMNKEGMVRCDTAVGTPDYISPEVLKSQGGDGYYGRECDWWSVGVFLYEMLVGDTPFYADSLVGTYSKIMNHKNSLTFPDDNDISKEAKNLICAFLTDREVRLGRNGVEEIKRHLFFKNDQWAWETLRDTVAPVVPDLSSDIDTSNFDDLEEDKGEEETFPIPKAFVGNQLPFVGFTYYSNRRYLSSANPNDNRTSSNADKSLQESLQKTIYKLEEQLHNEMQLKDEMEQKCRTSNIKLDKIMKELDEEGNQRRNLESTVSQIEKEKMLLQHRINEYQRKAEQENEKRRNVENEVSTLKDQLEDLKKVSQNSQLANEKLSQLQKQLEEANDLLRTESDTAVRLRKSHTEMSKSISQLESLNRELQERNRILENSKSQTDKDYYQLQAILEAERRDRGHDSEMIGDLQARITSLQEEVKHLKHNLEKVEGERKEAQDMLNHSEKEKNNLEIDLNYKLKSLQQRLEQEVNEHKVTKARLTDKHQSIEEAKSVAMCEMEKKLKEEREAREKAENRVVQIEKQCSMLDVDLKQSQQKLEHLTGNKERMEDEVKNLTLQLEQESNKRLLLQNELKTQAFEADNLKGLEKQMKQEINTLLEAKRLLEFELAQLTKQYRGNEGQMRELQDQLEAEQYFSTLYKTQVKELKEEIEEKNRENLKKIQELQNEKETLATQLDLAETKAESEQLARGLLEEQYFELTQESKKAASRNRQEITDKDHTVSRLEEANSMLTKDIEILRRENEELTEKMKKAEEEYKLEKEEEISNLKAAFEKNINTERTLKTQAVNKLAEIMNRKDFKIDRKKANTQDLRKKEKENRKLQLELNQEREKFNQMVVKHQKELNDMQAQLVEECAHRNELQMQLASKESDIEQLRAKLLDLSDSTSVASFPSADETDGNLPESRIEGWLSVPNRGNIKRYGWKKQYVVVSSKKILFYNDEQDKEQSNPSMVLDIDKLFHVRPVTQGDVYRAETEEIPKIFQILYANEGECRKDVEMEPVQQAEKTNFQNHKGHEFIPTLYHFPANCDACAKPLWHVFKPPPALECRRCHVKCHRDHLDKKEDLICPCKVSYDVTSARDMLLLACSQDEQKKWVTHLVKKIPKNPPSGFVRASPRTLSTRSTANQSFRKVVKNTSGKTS
compound,measurement,setting,value
Clc1ccc(CNc2nccc(-c3cnn4ncccc34)n2)cc1,inhibition,[1],5.34%
same,inhibition,[2],0.83%
same,inhibition,[3],3.93%
same,inhibition,[4],2.07%
same,inhibition,[5],6.09%
same,inhibition,[6],-0.17%
same,inhibition,[7],3.68%
same,inhibition,[8],0.56%
same,inhibition,[9],1.41%
same,inhibition,[10],0.21%
same,inhibition,[11],1.31%
same,inhibition,[12],2.04%
same,inhibition,[13],2.71%
same,inhibition,[14],1.41%
same,inhibition,[15],1.24%
same,inhibition,[16],0.05%
same,inhibition,[17],0.52%
same,inhibition,[18],0.62%
same,inhibition,[19],0.33%
same,inhibition,[20],2.62%
Fc1ccc(-c2ncn(CCCN3CCOCC3)c2-c2ccncc2)cc1,inhibition,[1],3.09%
same,inhibition,[2],1.63%
same,inhibition,[3],2.8%
same,inhibition,[4],0.4%
same,inhibition,[5],0.29%
same,inhibition,[6],0.94%
same,inhibition,[7],0.26%
same,inhibition,[8],-0.21%
same,inhibition,[9],-1.38%
same,inhibition,[10],1.06%
same,inhibition,[11],-0.82%
same,inhibition,[12],0.06%
same,inhibition,[13],-4.4%
same,inhibition,[14],-1.49%
same,inhibition,[15],-3.25%
same,inhibition,[16],0.33%
same,inhibition,[17],-0.73%
same,inhibition,[18],0.61%
same,inhibition,[19],-0.22%
same,inhibition,[20],0.43%
c1ccc(Oc2ccc(Nc3ncc(-c4ccccc4)o3)cc2)cc1,inhibition,[1],3.8%
same,inhibition,[2],2.14%
same,inhibition,[3],3.61%
same,inhibition,[4],2.21%
same,inhibition,[5],3.15%
same,inhibition,[6],1.21%
same,inhibition,[7],3.1%
same,inhibition,[8],2.99%
same,inhibition,[9],6.18%
same,inhibition,[10],3.48%
same,inhibition,[11],4.29%
same,inhibition,[12],4.32%
same,inhibition,[13],4.11%
same,inhibition,[14],1.98%
same,inhibition,[15],3.12%
same,inhibition,[16],0.81%
same,inhibition,[17],1.91%
same,inhibition,[18],0.83%
same,inhibition,[19],1.55%
same,inhibition,[20],0.67%
Cc1nnc(-c2ccc(C)c(-c3ccc(C(=O)NCc4ccc(Cl)cc4)cc3)c2)o1,inhibition,[1],-0.8%
same,inhibition,[2],2.09%
same,inhibition,[3],-0.1%
same,inhibition,[4],2.07%
same,inhibition,[5],5.32%
same,inhibition,[6],3.25%
same,inhibition,[7],3.86%
same,inhibition,[8],2.66%
same,inhibition,[9],5.13%
same,inhibition,[10],1.51%
same,inhibition,[11],2.48%
same,inhibition,[12],3.86%
same,inhibition,[13],5.72%
same,inhibition,[14],2.78%
same,inhibition,[15],2.72%
same,inhibition,[16],2%
same,inhibition,[17],2.89%
same,inhibition,[18],3.07%
same,inhibition,[19],3.77%
same,inhibition,[20],1.59%
Fc1ccc(-c2c(-c3ccncc3)nc3n2CCS3)cc1,inhibition,[1],0.4%
same,inhibition,[2],0.15%
same,inhibition,[3],1.02%
same,inhibition,[4],4.15%
same,inhibition,[5],8.03%
same,inhibition,[6],2.62%
same,inhibition,[7],7.38%
same,inhibition,[8],6.08%
same,inhibition,[9],14.6%
same,inhibition,[10],8.73%
same,inhibition,[11],13.8%
same,inhibition,[12],11.2%
same,inhibition,[13],16.1%
same,inhibition,[14],3.39%
same,inhibition,[15],6.17%
same,inhibition,[16],3.04%
same,inhibition,[17],6%
same,inhibition,[18],2.43%
same,inhibition,[19],3.27%
same,inhibition,[20],1.3%
Cc1ccc(C(=O)NC(C)C)cc1-c1ccc(C(=O)NCC2CC2)cc1,inhibition,[1],-0.88%
same,inhibition,[2],-3.09%
same,inhibition,[3],-2.84%
same,inhibition,[4],-3.24%
same,inhibition,[5],-2.98%
same,inhibition,[6],-1.45%
same,inhibition,[7],-0.98%
same,inhibition,[8],-1.5%
same,inhibition,[9],-1.51%
same,inhibition,[10],-1.38%
same,inhibition,[11],-0.1%
same,inhibition,[12],-1.71%
same,inhibition,[13],-1.76%
same,inhibition,[14],1.38%
same,inhibition,[15],-0.32%
same,inhibition,[16],1.65%
same,inhibition,[17],1.68%
same,inhibition,[18],-0.25%
same,inhibition,[19],0.47%
same,inhibition,[20],-0.44%
CNC(=O)c1cncc(/C=C/c2c(C)cccc2C)c1,inhibition,[1],-2.22%
same,inhibition,[2],-2.33%
same,inhibition,[3],-3.04%
same,inhibition,[4],-0.33%
same,inhibition,[5],4.28%
same,inhibition,[6],0.8%
same,inhibition,[7],1.58%
same,inhibition,[8],0.26%
same,inhibition,[9],0.53%
same,inhibition,[10],-0.35%
same,inhibition,[11],0.33%
same,inhibition,[12],1.01%
same,inhibition,[13],1.34%
same,inhibition,[14],1.16%
same,inhibition,[15],0.45%
same,inhibition,[16],0.6%
same,inhibition,[17],-0.28%
same,inhibition,[18],1.22%
same,inhibition,[19],0.63%
same,inhibition,[20],0.47%
